Data as given in the supplement of paper PMC6555819.

What was measured:
Assay in all cases: PBM binding z-score (relative to random genomic background probes); higher = stronger binding; sequences stand for … in GC…GCGATTGACAGCGTAGAATGAAGG
[1] = tested on: FXR:RXRa (NR concentration 270 nM, RXRa partner concentration 90 nM)
In short: (§1)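 Random background probes are the reference for binding z-scores. These scores derive from regression-normalized fluorescence on custom Agilent 4×180K protein-binding microarrays incubated 1 h with ligand-free nuclear receptor dimers. Binding was detected with antibodies against each partner (one per run).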

[2] = tested on: LXRa:RXRa (NR concentration 270 nM, RXRa partner concentration 90 nM)
In short: as §1

[3] = tested on: LXRa homodimer (NR concentration 270 nM)
In short: as §1

[4] = tested on: LXRb:RXRa (NR concentration 270 nM, RXRa partner concentration 90 nM)
In short: as §1

[5] = tested on: LXRb homodimer (NR concentration 270 nM)
In short: as §1

[6] = tested on: PPARa:RXRa (NR concentration 270 nM, RXRa partner concentration 90 nM)
In short: as §1

[7] = tested on: PPARg:RXRa (NR concentration 180 nM, RXRa partner concentration 90 nM)
In short: as §1

[8] = tested on: PPARg:RXRa 270nM:90nM, anti-RXR (NR concentration 270 nM, RXRa partner concentration 90 nM)
In short: as §1

[9] = tested on: PPARg:RXRa 30nM:10nM, anti-RXR (NR concentration 30 nM, RXRa partner concentration 10 nM)
In short: as §1

[10] = tested on: PPARg:RXRa 90nM:30nM, anti-RXR (NR concentration 90 nM, RXRa partner concentration 30 nM)
In short: as §1

[11] = tested on: PPARg:RXRa DBDmut IVT, anti-RXR (DBD mutation: RXRa K156A/R161A, NR concentration 270 nM, RXRa partner concentration 90 nM)
In short: as §1

[12] = tested on: PPARg:RXRa IVT, anti-PPARg (NR concentration 270 nM, RXRa partner concentration 90 nM)
In short: as §1

[13] = tested on: PPARg DBDmut:RXRa IVT, anti-PPARg (DBD mutation: PPARg1 K132A/R137A, NR concentration 270 nM, RXRa partner concentration 90 nM)
In short: as §1

[14] = tested on: PPARg DBDmut IVT, anti-PPARg (DBD mutation: PPARg1 K132A/R137A, NR concentration 270 nM)
In short: as §1

[15] = tested on: PPARg homodimer (NR concentration 180 nM)
In short: as §1

[16] = tested on: PXR:RXRa (NR concentration 270 nM, RXRa partner concentration 90 nM)
In short: as §1

[17] = tested on: PXR homodimer (NR concentration 270 nM)
In short: as §1

[18] = tested on: RARa:RXR (NR concentration 270 nM, RXRa partner concentration 90 nM)
In short: as §1

[19] = tested on: RARa homodimer (NR concentration 270 nM)
In short: as §1

[20] = tested on: RARb:RXRa (NR concentration 270 nM, RXRa partner concentration 90 nM)
In short: as §1

Sequence	PBM binding z-score [1]	PBM binding z-score [2]	PBM binding z-score [3]	PBM binding z-score [4]	PBM binding z-score [5]	PBM binding z-score [6]	PBM binding z-score [7]	PBM binding z-score [8]	PBM binding z-score [9]	PBM binding z-score [10]	PBM binding z-score [11]	PBM binding z-score [12]	PBM binding z-score [13]	PBM binding z-score [14]	PBM binding z-score [15]	PBM binding z-score [16]	PBM binding z-score [17]	PBM binding z-score [18]	PBM binding z-score [19]	PBM binding z-score [20]
TAGCCTAGGTCATGGGGGCCAGTATAGTGTCGGC	4.96	4	0.742	4.86	5.38	4.64	4.04	4.26	1.09	3.11	1.91	4.23	4.89	4.09	2.19	3.01	0.254	3.41	0.4	4.04
ACTAGTTGGTCTGCTGAGGTCACACACAATTCGG	2.8	2.9	1.91	3.28	0.53	3.39	1.35	1.95	0.572	1.35	0.557	1.95	0.686	1.46	2.32	4.42	1.43	3.73	0.842	3.2
ACTAGCCGGCCAAGTTTGGGTCACTCAAACAAAG	0.307	0.194	-0.183	0.789	-0.664	1.32	-0.0659	-0.198	-1.03	-0.301	-0.561	0.67	-0.942	-0.912	0.449	0.729	-0.476	1.25	-0.454	1.5
ATATGTAGGTTATCGGATCATTCAGTTTGCGCAT	0.778	1.32	0.544	0.974	0.803	3.32	4.5	4.3	2.14	3.56	7.18	6.73	2.24	2.07	1.46	0.908	0.884	1.05	1.48	0.993
CCTGCAAGGTCATGGTCAGCTAATCTACAGTATG	6.95	5.02	0.64	4.16	0.00573	5.68	4.66	5.14	2.07	3.51	2.84	3.3	1.03	1.64	3.29	4.62	0.377	5.57	1.03	5.04
CCTATTAGTTGACGATAAGGGCAACCGAAGCTCG	0.29	0.114	-0.102	0.152	0.201	0.204	0.482	0.0797	0.0506	0.157	0.107	-0.036	0.257	0.471	1.85	0.261	0.241	0.847	1.05	1.33
ATCGAAAGGTCGAAGAGGTGAGTATACACCGTTT	4.26	3.51	-0.1	2.49	0.443	4.09	2.38	2.8	0.698	2.03	-0.0174	1.75	0.444	0.332	1.01	2.82	0.5	3.46	0.27	3.62
TCGCGTAGGTTACCAATGGGGCATTCAGCTTTCT	-0.205	1.54	-0.559	1.01	-0.67	0.898	-0.342	0.743	1.41	0.958	1.28	0.245	-1.11	-0.793	-0.721	0.0701	-1.03	0.355	-1.2	1.05
CCGAGTAGGTTATGGGGCATTCTGGCAACGGTGA	0.393	0.413	-0.113	0.625	-0.33	2.14	3.38	4.15	2.03	3.6	3.05	3.19	-0.237	-1.42	1.24	0.151	0.0972	0.523	0.262	0.978
CGTCCTAGGTCAGAGAGGTCAGTGAATGCCGAGT	3.96	3.93	2.32	3.09	-0.0595	3.75	2.04	3.12	0.277	1.95	2.86	3.03	-0.901	-1.15	5.14	4.85	8.52	4.68	2.45	4.4
CCTACTCGGCCATCAGGTCATTGATATCAACGTT	2.3	1.76	2.13	2.26	1.01	2.16	1.06	1.62	0.262	1.02	2.58	2.67	0.141	-0.00439	2.27	2.02	1.21	2.36	1.12	2.29
TCTAGTTGGTCAAATGTCACACACTCGAAATGCG	0.894	0.965	0.736	1.29	0.913	2.93	5.26	6.74	5.88	7.55	2.7	3.59	1.9	2.34	2.58	1.09	0.666	1.67	1.52	1.89
CCTACTGGGCCATTCAAAGGTCATTGATCATATG	3.24	4.61	6.31	4.29	0.576	4.43	3.07	4.03	1.44	3.35	4.67	4.81	-0.127	-0.542	2.61	5	2.28	5.19	0.686	3.72
GATACAGGGTCAAGGCCTGAGTACGCGTATTGAT	6.17	3.94	-0.32	3.35	-0.67	5.35	5.34	5.5	2.3	4.29	2.78	3.87	0.27	0.16	1.74	3.43	0.0722	3.99	0.47	4.4
ACTATTAGTTGACTTAGGGCAAACGATACGACGC	0.00537	0.0216	0.165	0.185	0.529	0.325	1.17	0.319	0.276	0.322	0.0351	0.568	1.39	1.52	0.392	0.274	0.0698	0.533	0.0866	0.712
TCATATAGGTAAAGGTAAAAGTCGAACGATATGA	0.715	1.06	-0.299	0.926	-0.151	2.1	2.75	3.46	4.13	3.8	3.98	3.36	1.85	1.27	0.454	0.53	0.308	0.709	1.3	0.845
TCATATAGCTAAAGGTGAAAGTCGAACGATATGA	1.12	1.09	-0.213	1.26	-0.321	2.67	2.06	3.08	3.19	3.31	1.54	1.41	0.485	1.01	0.548	0.662	0.459	1.51	0.712	1.62
ACTTACCGGTCAACGAGGTTATAGCACGCGTATA	2.61	3.17	2.47	1.96	1.3	2.3	1.3	1.2	0.21	0.785	1.22	1.9	0.959	1.45	1.88	2.33	1.42	2.38	1.15	3.08
CCTACTGGGACATTCAGAGGTCATTGATCATATG	3.08	4.71	7.13	4.05	1.06	3.74	2.3	3.13	0.845	2.31	4.26	3.96	0.709	0.697	3.07	5.15	3.43	4.96	1.35	3.11
TCATATAGGTAAATGCCAGGTGAAAGTCCGATCT	1.31	1.12	0.378	0.902	0.0242	1.62	0.873	2.48	3.67	3.1	4.32	2.79	1.11	0.542	0.867	0.553	0.292	1.21	0.678	0.624
TAGCCTAGGTCATTGGCCAGTATACCACGCGAAC	4.93	3.34	0.738	2.61	0.254	3.41	2.4	2.49	0.453	1.44	1.38	2.72	0.244	-0.771	1.49	1.56	-0.368	2.16	-0.259	3.57
GGAACGAGGGCAGGTTGATAGCAGAGTTTGATGG	0.204	0.00952	-0.393	0.00491	-0.45	0.686	0.674	0.307	-0.182	0.0591	2.17	1.68	-0.931	-0.47	0.542	0.273	0.636	0.164	0.17	1.87
CCTTCTAGGTCATGGTCAGCTAATCTACAGTATG	3.87	2.77	0.676	2.12	0.355	4.37	5.63	5.39	2.57	4.28	7.22	6.72	1.58	1.21	2.24	1.7	0.327	2.63	1.36	4.08
CCTCGGAGGACAACACGAGGTCAGAGCTGCCAGA	1.62	2.84	2.76	1.58	-0.589	2.22	0.596	0.153	-0.655	-0.293	0.265	0.387	-0.876	-1.22	1.79	3.06	0.779	3.03	0.807	2.96
CGTCCAATGTCATAGGAGGTCAGTGAAGACAGAT	3.22	4.74	1.21	2.36	0.0659	2.66	0.938	0.958	0.0922	0.565	0.186	1.95	0.476	0.254	1.72	3.91	0.941	2.69	0.765	2.9
ACTATTGGTTGACTTAGGGCAACCGATACGACGC	0.0585	0.381	-0.0343	0.201	0.546	0.0767	0.718	0.153	0.181	0.103	-0.408	0.507	0.7	0.813	-0.419	0.245	-0.0405	0.77	-0.0341	0.653
ATATGTAGGTTAGATCCGGGTCATTCAGGCTATG	1.55	2.3	0.843	1.99	0.185	3.74	4.17	3.71	1.53	2.86	6.3	6.32	1.34	0.983	1.65	3.1	1.25	3.08	1.01	2.03
GGAACGAGGGCAAAGTTGATTGCATCTGTCGACG	1.25	0.976	-0.336	0.888	-0.546	3.9	6.23	6.84	5.63	6.92	4.27	4.05	0.0713	-0.581	0.375	1.16	0.179	1.39	-0.237	2.18
GCTGGTTGGTCAGTAAAAGGTCACACACCGGTCG	3.32	4.46	4.47	4.09	1.04	4.38	2.91	4.89	2.71	4.59	0.091	2.51	0.438	0.205	3.78	5.07	1.42	6.03	2.87	4.3
